Source: PubChem BioAssay (NCI)
This is part of a sample that, as a whole, favours compounds with a hit. Of some 79,000 tested, about 15% had one in any assay. Activity calls are given as the source filed them. No stated cut-off is given here; in the data, active means growth inhibition above about 70%; inactive means the rest.

Legend:
[1] = NCI Yeast Anticancer Drug Screen. Data for the rad50 strain (AID 155);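 further: 0% = growth of vehicle-only cultures of the same strain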; details: S. cerevisiae rad50 strain growth inhibition, active compounds read high
Procedure, shortened: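 Readout: growth inhibition relative to vehicle-treated cultures. Compound exposure was carried out in a genetically defined yeast strain deficient in DNA damage repair.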

[2] = NCI Yeast Anticancer Drug Screen. Data for the mec2-1 strain (AID 157); details: S. cerevisiae mec2-1 strain, active compounds read high
Procedure, shortened: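 Strain: mec2-1 (DNA repair/cell cycle alteration). Compound exposure, then growth measured; inhibition expressed relative to vehicle.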

[3] = NCI Yeast Anticancer Drug Screen. Data for the sgs1 mgt1 strain (AID 161);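 further: 0% = growth of cultures given vehicle only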; details: S. cerevisiae sgs1 mgt1 strain, active compounds read high
Procedure, shortened: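 Inhibition of yeast growth, normalised to vehicle-treated controls, is reported for a strain bearing genetic alterations in DNA damage repair.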

[4] = NCI Yeast Anticancer Drug Screen. Data for the cln2 rad14 strain (AID 165);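 further: 0% = growth equal to vehicle treated cultures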; details: S. cerevisiae cln2 rad14 strain, active compounds read high
Procedure, shortened: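 Compounds are applied to the cln2 rad14 yeast strain, and growth is then compared with that of vehicle-treated cultures to give inhibition.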

[5] = NCI Yeast Anticancer Drug Screen. Data for the bub3 strain (AID 167); details: S. cerevisiae bub3 mutant strain, active compounds read high
Procedure, shortened: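 Readout: yeast growth inhibition, expressed relative to vehicle-only wells. The test organism is a mutant strain from a panel with lesions in DNA repair or checkpoint genes.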

[6] = NCI Yeast Anticancer Drug Screen. Data for the mlh1 rad18 strain (AID 175); details: S. cerevisiae mlh1 rad18 strain growth inhibition, active compounds read high
Procedure, shortened: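 Read-out is yeast growth inhibition, calculated against vehicle-only controls. The compound was applied to a strain engineered with DNA damage repair alterations.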

[7] = at 5.0 µM (retest, dose inferred, filed as 0.5)
[8] = at 50.0 µM (retest, dose inferred, filed as 5.0)

Measured: growth inhibition

CCC(N)(CO)CO
inactive: [1]; [7] 7% | [1]; [8] 67% | [1]; at 50.0 µM 3.65% | [2]; [7] 5% | [2]; [8] 8% | [2]; at 50.0 µM 8.3% | [3]; [7] 2% | [3]; [8] 11% | [3]; at 50.0 µM 9.7% | [4]; [7] 5% | [4]; [8] 12% | [5]; [7] 3% | [5]; [8] 14% | [5]; at 50.0 µM 44.1% | [6]; [7] 2% | [6]; [8] 8% | [6]; at 50.0 µM -30.2%
active: [4]; at 50.0 µM 71.5%

c1ccc2c(CCc3ccncc3)c[nH]c2c1
inactive: [1]; [7] 2% | [1]; at 50.0 µM 46.8% | [2]; [7] -4% | [2]; [8] 59% | [2]; at 50.0 µM 45.1% | [3]; [7] 11% | [3]; at 50.0 µM 50.1% | [4]; [7] -13% | [4]; [8] 69% | [4]; at 50.0 µM 6.25% | [5]; [7] -10% | [5]; at 50.0 µM 4.8% | [6]; [7] -13% | [6]; [8] 65% | [6]; at 50.0 µM 57.5%
active: [1]; [8] 78% | [3]; [8] 82% | [5]; [8] 75%

C[Si](C)(C)CC(c1ccccc1)C(O)c1ccccc1 (stereo not given)
active: [1]; [8] 96% | [1]; at 50.0 µM 98.5% | [2]; [8] 98% | [2]; at 50.0 µM 97.8% | [3]; [8] 98% | [3]; at 50.0 µM 98% | [4]; [8] 97% | [4]; at 50.0 µM 93.9% | [5]; [8] 98% | [5]; at 50.0 µM 98.7% | [6]; [8] 98% | [6]; at 50.0 µM 98.8%
inactive: [1]; [7] -7% | [2]; [7] -4% | [3]; [7] -3% | [4]; [7] 0% | [5]; [7] 0% | [6]; [7] 1%

O=C(Oc1ccc(/C=C/[n+]2ccccc2)c(OC(=O)c2ccccc2)c1)c1ccccc1
inactive: [1]; [7] -4% | [1]; at 50.0 µM 49.6% | [2]; [7] 14% | [2]; at 50.0 µM 18.7% | [3]; [7] -11% | [4]; [7] -8% | [4]; at 50.0 µM 5.7% | [5]; [7] 1% | [5]; at 50.0 µM -1.45% | [6]; [7] 7% | [6]; at 50.0 µM 48.7%
active: [1]; [8] 93% | [2]; [8] 97% | [3]; [8] 95% | [3]; at 50.0 µM 70.2% | [4]; [8] 91% | [5]; [8] 83% | [6]; [8] 98%

O=C1CCCC1C(=O)OC1CCCC1 (stereo not given)
inactive: [1]; [7] 42% | [1]; [8] 13% | [1]; at 50.0 µM -7.55% | [2]; [7] 13% | [2]; [8] 4% | [2]; at 50.0 µM -15% | [3]; [7] 7% | [3]; [8] 2% | [3]; at 50.0 µM -18.6% | [4]; [7] 14% | [4]; [8] 3% | [4]; at 50.0 µM 48.5% | [5]; [7] 24% | [5]; [8] 0% | [5]; at 50.0 µM -19.3% | [6]; [7] 14% | [6]; [8] 0% | [6]; at 50.0 µM -11.4%

CCC(=S)N(C)O
active: [1]; [7] 95% | [1]; [8] 96% | [2]; [7] 99% | [2]; [8] 98% | [3]; [7] 100% | [3]; [8] 98% | [4]; [7] 98% | [4]; [8] 91% | [5]; [7] 100% | [5]; [8] 97% | [6]; [7] 98% | [6]; [8] 97% | [6]; at 50.0 µM 86.2%
inactive: [1]; at 50.0 µM 66.5% | [2]; at 50.0 µM 50.9% | [3]; at 50.0 µM 69% | [4]; at 50.0 µM 45.1% | [5]; at 50.0 µM 52%

CCCCCCCCCCOC1C(C(O)CNCCCN(C)C)OC2OC3(CCCCC3)OC21 (stereo not given)
active: [1]; [8] 97% | [1]; at 50.0 µM 91.9% | [2]; [8] 98% | [2]; at 50.0 µM 93.2% | [3]; [8] 98% | [3]; at 50.0 µM 91% | [4]; [8] 97% | [4]; at 50.0 µM 90.3% | [5]; [8] 98% | [5]; at 50.0 µM 89% | [6]; [8] 97% | [6]; at 50.0 µM 90.2%
inactive: [1]; [7] 1% | [2]; [7] -27% | [3]; [7] 7% | [4]; [7] 21% | [5]; [7] -24% | [6]; [7] 5%

O=[N+]([O-])c1ccc(S(=O)(=O)N/N=C/C=C/c2ccccc2)cc1
active: [1]; at 50.0 µM 71% | [3]; at 50.0 µM 87.5% | [6]; at 50.0 µM 75.5%
inactive: [1]; [7] 6% | [1]; [8] 13% | [2]; [7] 2% | [2]; [8] 17% | [2]; at 50.0 µM 37% | [3]; [7] 4% | [3]; [8] 14% | [4]; [7] -4% | [4]; [8] 16% | [4]; at 50.0 µM 48.3% | [5]; [7] 6% | [5]; [8] 36% | [5]; at 50.0 µM 48.6% | [6]; [7] 6% | [6]; [8] 39%

CCC(CO)Nc1nc2cc(Cl)ccc2c2ccc(Cl)cc12 (stereo not given)
active: [1]; [8] 98% | [1]; at 50.0 µM 93.6% | [2]; [8] 99% | [2]; at 50.0 µM 94.8% | [3]; [8] 97% | [3]; at 50.0 µM 95.6% | [4]; [8] 97% | [4]; at 50.0 µM 89.8% | [5]; [8] 97% | [5]; at 50.0 µM 95.5% | [6]; [8] 96% | [6]; at 50.0 µM 94%
inactive: [1]; [7] 19% | [2]; [7] 2% | [3]; [7] 24% | [4]; [7] -4% | [5]; [7] 11% | [6]; [7] 20%

O=c1oc2ccccc2c(O)c1/C=N\c1nc(-c2ccccc2)cs1
inactive: [1]; [7] 41% | [1]; at 50.0 µM 8.95% | [2]; [7] 42% | [2]; at 50.0 µM 16.4% | [3]; [7] 53% | [3]; at 50.0 µM 31.9% | [4]; [7] 36% | [4]; at 50.0 µM 36.6% | [5]; at 50.0 µM 17.1% | [6]; [7] 34%
active: [1]; [8] 99% | [2]; [8] 99% | [3]; [8] 100% | [4]; [8] 97% | [5]; [7] 81% | [5]; [8] 100% | [6]; [8] 99% | [6]; at 50.0 µM 91.8%
